Hit rate of the full screen: of about 5,500 compounds, about 2,000 (36%) were called active. Not shown: some 18% with an inconclusive outcome. Rule as the data show it: active = normalized growth mostly below about 0.91 (no sharp cut-off); inconclusive = no clear call, values can overlap the other calls; inactive = mostly above about 0.92. Some of the results follow.
Experiment: chemical genetic growth profiling, strain panel (AID 1159580);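 also: tested at 20 µM; growth read once vehicle control cultures reached saturation at 30 °C; 1 = growth at the plate median or of vehicle wells; lower values mean less growth of the strain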
Details: S. cerevisiae deletion strains, growth OD

Measured: normalized growth

CC(=O)O[C@@H]1c2c(ccc3ccc(=O)oc23)OC(C)(C)[C@@H]1OC(=O)CC(C)C
inactive: locus YAL021C, strain ccr4, hits give low values 1.03 | locus YAL026C, strain drs2, hits give low values 0.993 | locus YAL030W, strain snc1, hits give low values 1 | locus YBL061C, strain skt5, hits give low values 0.992 | locus YBR009C, strain hhf1, hits give low values 1.05 | locus YBR021W, strain FUR4, hits give low values 1.02 | locus YBR023C, strain chs3, hits give low values 0.991 | locus YBR171W, strain sec66, hits give low values 0.974 | locus YBR229C, strain ROT2, hits give low values 0.993 | locus YBR231C, strain swc5, hits give low values 1 | locus YBR279W, strain paf1, hits give low values 1.02 | locus YCL011C, strain gbp2, hits give low values 1.01 | locus YCL016C, strain dcc1, hits give low values 1 | locus YCL029C, strain bik1, hits give low values 1.03 | locus YCL061C, strain MRC1, hits give low values 1 | locus YCL069W, strain vba3, hits give low values 1.01 | locus YCR088W, strain abp1, hits give low values 0.997 | locus YDL005C, strain med2, hits give low values 0.995 | locus YDL035C, strain GPR1, hits give low values 1.01 | locus YDL040C, strain nat1, hits give low values 1.01 | locus YDL074C, strain BRE1, hits give low values 1.01 | locus YDL101C, strain DUN1, hits give low values 1 | locus YDL134C, strain PPH21, hits give low values 0.977 | locus YDL185W, strain tfp1, hits give low values 1.03 | locus YDL192W, strain arf1, hits give low values 1 | locus YDR001C, strain nth1, hits give low values 1.01 | locus YDR069C, strain doa4, hits give low values 1 | locus YDR101C, strain arx1, hits give low values 1.05 | locus YDR159W, strain sac3, hits give low values 0.974 | locus YDR162C, strain NBP2, hits give low values 0.976 | locus YDR195W, strain ref2 1.07 | locus YDR297W, strain sur2, hits give low values 0.994 | locus YDR318W, strain mcm21, hits give low values 0.978 | locus YDR334W, strain swr1, hits give low values 1.01 | locus YDR335W, strain msn5, hits give low values 1.02 | locus YDR388W, hits give low values 1.01 | locus YDR502C, strain sam2, hits give low values 1 | locus YEL003W, strain gim4, hits give low values 1.02 | locus YEL037C, strain rad23, hits give low values 1.01 | locus YEL061C, strain CIN8 (second series), hits give low values 1.01 | locus YEL061C, strain CIN8, hits give low values 0.978 | locus YER015W, strain faa2, hits give low values 1.01 | locus YER016W, strain bim1, hits give low values 0.995 | locus YER110C, hits give low values 1.03 | locus YER111C, strain swi4, hits give low values 1 | locus YER155C, strain BEM2 (second series), hits give low values 0.972 | locus YER155C, strain BEM2, hits give low values 1 | locus YER167W, strain BCK2, hits give low values 1 | locus YFR010W, strain ubp6, hits give low values 1.03 | locus YGL078C, strain dbp3, hits give low values 1.02 | locus YGL086W, strain mad1, hits give low values 1.03 | locus YGL167C, strain pmr1, hits give low values 0.989 | locus YGL173C, strain kem1, hits give low values 0.987 | locus YGL227W, strain vid30, hits give low values 1 | locus YGL240W, strain doc1, hits give low values 1.02 | locus YGL248W, strain PDE1, hits give low values 0.994 | locus YGL253W, strain hxk2, hits give low values 0.986 | locus YGR078C, strain PAC10, hits give low values 1 | locus YGR135W, strain pre9, hits give low values 1 | locus YGR252W, strain gcn5, hits give low values 1 | locus YHR013C, strain ard1, hits give low values 1.01 | locus YHR027C, strain rpn1, hits give low values 0.999 | locus YHR030C, strain SLT2, hits give low values 0.988 | locus YHR079C, strain IRE1 (second series), hits give low values 1.01 | locus YHR094C, strain hxt1, hits give low values 1.01 | locus YHR129C, strain ARP1, hits give low values 0.993 | locus YHR142W, strain chs7, hits give low values 0.99 | locus YHR200W, strain rpn10, hits give low values 1.03 | locus YIL066C, strain RNR3, hits give low values 0.982 | locus YIL073C, strain SPO22, hits give low values 1.01 | locus YIL125W, strain kgd1, hits give low values 1.02 | locus YIR030C, strain dcg1, hits give low values 1 | locus YJL092W, strain hpr5, hits give low values 0.998 | locus YJL095W, strain BCK1 (second series), hits give low values 0.995 | locus YJL095W, strain BCK1, hits give low values 0.94 | locus YJL115W, strain asf1, hits give low values 1.01 | locus YJL129C, strain trk1, hits give low values 0.918 | locus YJL134W, strain LCB3, hits give low values 0.994 | locus YJL154C, strain vps35, hits give low values 1.01 | locus YJL164C, strain tpk1, hits give low values 1.02 | locus YJL166W, strain qcr8, hits give low values 0.961 | locus YJL168C, strain set2, hits give low values 1.02 | locus YJL187C, strain SWE1 (second series), hits give low values 1 | locus YJL187C, strain SWE1, hits give low values 0.996 | locus YJR043C, strain POL32, hits give low values 1.03 | locus YKL009W, strain mrt4, hits give low values 1.01 | locus YKL068W, hits give low values 0.996 | locus YKL085W, strain MDH1 (second series), hits give low values 0.988 | locus YKL085W, strain MDH1, hits give low values 0.988 | locus YKL160W, strain elf1, hits give low values 0.928 | locus YKL190W, strain CNB1, hits give low values 0.989 | locus YKR001C, strain vps1, hits give low values 1.01 | locus YKR026C, strain gcn3, hits give low values 0.998 | locus YKR091W, strain srl3, hits give low values 0.997 | locus YLL001W, strain dnm1, hits give low values 0.957 | locus YLL026W, hits give low values 1 | locus YLL041C, strain sdh2, hits give low values 1 | locus YLR027C, strain aat2, hits give low values 0.999 | locus YLR039C, strain RIC1, hits give low values 0.921 | locus YLR058C, strain SHM2, hits give low values 0.982 | locus YLR102C, strain apc9, hits give low values 1.01 | locus YLR221C, strain rsa3, hits give low values 0.979 | locus YLR258W, strain gsy2, hits give low values 1.01 | locus YLR262C, strain YPT6, hits give low values 0.889 | locus YLR268W, strain sec22, hits give low values 1.03 | locus YLR320W, strain mms22, hits give low values 0.918 | locus YLR330W, strain CHS5, hits give low values 1 | locus YLR342W, strain FKS1 (second series), hits give low values 1 | locus YLR342W, strain FKS1, hits give low values 0.98 | locus YLR357W, strain rsc2, hits give low values 1.07 | locus YLR370C, strain arc18, hits give low values 1 | locus YLR371W, strain rom2, hits give low values 1.02 | locus YLR384C, strain iki3, hits give low values 1.01 | locus YLR418C, strain cdc73, hits give low values 0.947 | locus YML016C, strain PPZ1, hits give low values 0.992 | locus YML032C, strain rad52, hits give low values 0.992 | locus YML120C, strain ndi1, hits give low values 0.989 | locus YML124C, strain tub3, hits give low values 1 | locus YMR058W, strain fet3, hits give low values 1 | locus YMR078C, strain ctf18, hits give low values 1 | locus YMR125W, strain sto1, hits give low values 0.976 | locus YMR129W, hits give low values 1 | locus YMR205C, strain PFK2, hits give low values 0.878 | locus YMR223W, strain ubp8, hits give low values 0.986 | locus YMR231W, strain pep5, hits give low values 1 | locus YMR263W, strain SAP30, hits give low values 0.996 | locus YMR307W, strain GAS1, hits give low values 0.848 | locus YNL067W, strain RPL9B, hits give low values 0.998 | locus YNL209W, strain ssb2, hits give low values 1.01 | locus YNL233W, strain BNI4, hits give low values 1.02 | locus YNL248C, strain rpa49, hits give low values 0.952 | locus YNL250W, strain rad50, hits give low values 1.02 | locus YNL271C, strain bni1, hits give low values 0.999 | locus YNL298W, strain CLA4, hits give low values 1.02 | locus YNL307C, strain MCK1, hits give low values 1.01 | locus YNL322C, strain KRE1 (second series), hits give low values 1.01 | locus YNL322C, strain KRE1, hits give low values 0.995 | locus YNR049C, strain mso1, hits give low values 1.01 | locus YNR052C, strain pop2, hits give low values 1 | locus YOL012C, strain htz1 0.997 | locus YOL147C, strain pex11, hits give low values 1 | locus YOR001W, strain rrp6, hits give low values 1.03 | locus YOR061W, strain CKA2, hits give low values 0.985 | locus YOR069W, strain VPS5, hits give low values 0.992 | locus YOR070C, strain gyp1, hits give low values 1 | locus YOR080W, strain dia2, hits give low values 1.02 | locus YOR083W, strain WHI5, hits give low values 0.949 | locus YOR106W, strain vam3, hits give low values 0.968 | locus YOR136W, strain idh2, hits give low values 1.03 | locus YOR144C, strain elg1, hits give low values 1.01 | locus YOR184W, strain ser1, hits give low values 0.921 | locus YOR265W, strain rbl2, hits give low values 1.01 | locus YOR270C, strain vph1, hits give low values 0.883 | locus YOR290C, strain snf2, hits give low values 1 | locus YOR316C, strain cot1, hits give low values 1.01 | locus YPL051W, strain arl3, hits give low values 0.951 | locus YPL078C, strain atp4, hits give low values 0.93 | locus YPL106C, strain sse1, hits give low values 1.06 | locus YPL240C, strain hsp82, hits give low values 1 | locus YPL241C, strain CIN2, hits give low values 0.973 | locus YPR119W, strain clb2, hits give low values 1 | locus YPR141C, strain kar3, hits give low values 0.994 | locus YPR163C, strain tif3, hits give low values 1.01 | locus YPR167C, strain met16, hits give low values 1.01 | strain wtn01, hits give low values 1.04
active: locus YDR137W, strain rgp1, hits give low values 0.796 | locus YDR392W, strain spt3, hits give low values 0.591 | locus YLR262C, strain YPT6 (second series), hits give low values 0.794 | locus YNL071W, strain lat1, hits give low values 0.882
